Shown are actives, neighbours in structure and some others; about 10% of the full set was active somewhere.
NIH3T3 tox: NIH 3T3 cell cytotoxicity | NIH 3T3 viability, CellTiter-Glo ATP luminescence, 48-72 h | Potency, µM (top dose mostly 96.7 µM), for inactives: at the highest dose activity change, negative = cytotoxicity, hits mostly inhibitors | actives 4.3% (n = 94,000) | AID 1345082; also: % is scaled to controls: 0 for no effect and ±100 for the full control effect; nearly all actives have a fitted effect of over 55% in size
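Viability of NIH 3T3 cells after 48 or 72 hr compound treatment at 37 °C was assessed by CellTiter-Glo, with luminescence imaged following a 10 min room-temperature step.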
hNpr1 antagonist: antagonists of human natriuretic peptide receptor Npr1 | HEK293 hNpr1 GloSensor cGMP, ANP-stimulated luminescence | Potency, µM (titrated, usually from 46.3 µM), for inactives: top-dose activity change, negative = inhibition, most hits filed as inhibitors | actives 1.6% (n = 76,000) | AID 1347048; calls by dose curve; also: % is scaled to controls: 0 for no effect and ±100 for the full control effect; nearly all actives have a fitted effect of over 60% in size
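Compound pre-incubated 30 min at room temperature on GloSensor-loaded HEK293 cells stably carrying hNpr1 and the pGS-40F cGMP biosensor. Stimulation uses hNppA at 0.1 nM final; luminescence is taken at baseline and 20 min post-agonist.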
FLuc inh-1: Photinus pyralis luciferase inhibition. actives 2.5% (n = 76,000). purified P. pyralis luciferase, luminescence, biochemical. AID 1347043. Potency, µM (top dose mostly 115 µM), usual class: inhibitors. P08659; also: % is scaled to controls: 0 for no effect and ±100 for the full control effect; nearly all actives have a fitted effect of over 65% in size
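Luminescence read by CCD imager after adding enzyme (10nM final) to wells holding compound, titrated in qHTS. Substrates 10uM each D-luciferin and ATP; buffer 50mM Tris acetate pH 7.5, 10mM Mg acetate, Tween-20, BSA.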
HEK cytotox: HEK 293 cell cytotoxicity | actives 6.6% (n = 94,000) | AID 1345083 | HEK 293 viability, ATP luminescence (CellTiter-Glo), 48-72 h | Potency, µM (titrated, usually from 115 µM), without a hit: top-dose activity change, negative = cytotoxicity, usual class: inhibitors; also: % is scaled to controls: 0 for no effect and ±100 for the full control effect; nearly all actives have a fitted effect of over 60% in size
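Read-out: CellTiter-Glo ATP luminescence. Cells: HEK 293, 250 cells/well. Exposure: 48 or 72 hr, 37 degree Celsius.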
GPT2 inhibitor: GPT2 alanine aminotransferase inhibition. actives 0.25% (n = 100,000). Recombinant GPT2, coupled pyruvate oxidase/HRP Amplex Red fluorescence. Potency, µM (highest dose often 57.7 µM), for the others: at the top dose activity change, negative = inhibition, hits mostly inhibitors. Q8TD30. AID 1671188; also: % is scaled to controls: 0 for no effect and ±100 for the full control effect; nearly all actives have a fitted effect of over 60% in size
Target sequence (Q8TD30 whole entry, looked up): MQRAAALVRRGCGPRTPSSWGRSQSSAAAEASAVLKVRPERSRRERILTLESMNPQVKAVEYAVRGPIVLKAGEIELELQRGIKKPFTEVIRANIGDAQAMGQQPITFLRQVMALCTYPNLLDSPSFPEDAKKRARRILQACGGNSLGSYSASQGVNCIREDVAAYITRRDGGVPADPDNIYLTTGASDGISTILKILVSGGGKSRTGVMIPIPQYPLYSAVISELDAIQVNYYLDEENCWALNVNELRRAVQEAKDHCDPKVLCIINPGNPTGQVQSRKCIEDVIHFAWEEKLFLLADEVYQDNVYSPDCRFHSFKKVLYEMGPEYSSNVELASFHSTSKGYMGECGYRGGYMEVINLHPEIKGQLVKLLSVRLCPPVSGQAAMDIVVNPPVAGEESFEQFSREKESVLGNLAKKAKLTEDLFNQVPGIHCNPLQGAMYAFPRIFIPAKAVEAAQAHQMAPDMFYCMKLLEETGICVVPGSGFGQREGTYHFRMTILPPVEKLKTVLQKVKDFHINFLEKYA
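Fluorescence read-out: pyruvate from GPT2 turnover coupled to pyruvate oxidase, HRP and Amplex Red (0.2mM ThPP, 0.2U/mL PO and HRP, 50uM Amplex final). Substrates 250uM a-KG, 2mM L-alanine; enzyme 10ng/uL; 30 min RT.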
FLuc SDR no ATP: stabilizes firefly luciferase without ATP | shares compounds with FLuc inh-1 | Purified FLuc-C-HiBiT, Nano-Glo HiBiT luminescence, no ATP | Potency, µM (series often up to 32.7 µM), for inactives: at the top dose activation (signal gain), usual class: activators | actives 7.8% (n = 1,300) | AID 1963318; also: nearly all actives have a fitted effect of over 55% in size
FLuc SDR ATP: firefly luciferase binding stabilization, ATP added; shares compounds with FLuc inh-1; purified FLuc-C-HiBiT + ATP, HiBiT complementation luminescence; Potency, µM (highest dose often 32.7 µM), without a hit: at the top dose activation (gain of signal), hits mostly activators; actives 8.7% (n = 1,300);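 also: signal reports ligand binding via conformational change of the enzyme rather than luciferase catalysis; % of control where 0% means no effect; nearly all actives have a fitted effect of over 55% in size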
FLuc inh-2: inhibitors of firefly luciferase enzymatic activity | shares compounds with FLuc inh-1 | purified FLuc-C-HiBiT enzyme, luciferin luminescence | Potency, µM (top dose mostly 32.7 µM), for inactives: at the highest dose activity change, negative = inhibition, usual class: inhibitors | actives 42% (n = 1,300) | AID 1963320; also: % is scaled to controls: 0 for no effect and ±100 for the full control effect; nearly all actives have a fitted effect of over 70% in size
* = called active by the depositor; i = inactive; ? = inconclusive; . = no result shown; [ ] = another dose, or the depositor's remark. Unless noted, calls follow the shape of the dose curve; as a rule, active = well fitted curve in the direction sought with a large enough effect; inconclusive = small, poorly fitted or top-dose-only effect, or another doubt; inactive = no such curve, though single readings can be large; an effect the other way counts as inactive or inconclusive. Potency is read from the fitted curve at half-maximal effect.

SMILES	NIH3T3 tox	hNpr1 antagonist	FLuc inh-1	HEK cytotox	GPT2 inhibitor	FLuc SDR no ATP	FLuc SDR ATP	FLuc inh-2
C=CCNC(=O)c1ccc(-c2nnc3ccc(NC(=O)C4CCC4)cn23)cc1	-19%	-3%	?	-3%	i	.	.	.
CCOC(=O)C1(Cc2cccc(Cl)c2)CCCNC1 (centres undefined)	?	1%	i	-17%	-4%[11.5 µM]	.	.	.
CC(=O)c1ccc(NC(=O)CCc2c(C)nc3cc(-c4ccc(Cl)cc4)nn3c2C)cc1	.	.	.	.	.	19%	?	?
CC(=O)c1cccc(NC(=O)c2nc3ccccc3n(C)c2=O)c1	.	.	.	.	.	4.4µM*	?	3.1µM*
CN1CCCC(CN(CCc2ccccc2)C(=O)c2cc(C#N)cn2C)C1 (centres undefined)	-8%	3%	i	1%	5%[11.5 µM]	.	.	.
CN(Cc1ccccc1)C(=O)[C@H]1C[C@@H](O)[C@H](O)[C@@H]2N=C(Nc3ccc(-n4cccn4)cc3)S[C@@H]21	-27%	6%	13µM*	?	-2%	9%	?	?
COc1ccc(C(=O)N[C@@H]2CCC[C@@H]2C(=O)N2CCN(c3cc(C)ccc3C)CC2)cn1	i	-5%	i	i	i	.	.	.
O=C(Nc1ccccc1)c1nc2c(o1)CCN(Cc1ccccc1)CC2	?	13µM*	1µM*	?	1%[88.5 µM]	27%[49.3 µM]	?	4.5µM*
O=C(c1ccccc1C(F)(F)F)N1CCOc2c(cc(-c3nc4ccccc4s3)cc2OC2CCOC2)C1 (centres undefined)	.	.	.	.	.	12%	8%	3%
COc1cccc(CNC(=O)Nc2cccc(-c3ccc(N4CCOCC4)nn3)c2)c1	?	?	1.1µM*	?	?	?	?	2.8µM*
O=C(NC1CCCC1)C1CCCN1c1nccc(Nc2ccccc2F)n1 (centres undefined)	-35%	.	.	?	i	.	.	.
Cn1cc(CN2CCC(C3CCN(S(C)(=O)=O)CC3)C2)c2ccccc21 (centres undefined)	?	0%	i	?	?	.	.	.
CNC(=O)c1cccc(-c2cnc(NC(=O)c3ccncc3)c3c2CCO3)c1	?	-15%[70.6 µM]	13µM*	-15%[172 µM]	-5%[88.5 µM]	23%[49.3 µM]	?	?
O=C(O)c1ccc(-c2ccc(N3CCCCCC3)nc2)cc1	?	-4%	4.5µM*	7%	i	?	?	2.5µM*
CCOC(=O)c1cccc(Nc2nc(-c3ccccc3)no2)c1	-27%	-30%	1.8µM*	28µM*	i	14%	?	?
COc1ccc(-c2cc(N3CCCC(NC(=O)c4ccc5ncccc5c4)C3)n[nH]2)cc1 (centres undefined)	?	-22%	3.2µM*	?	-22%	11%	6%	3.9µM*
CSc1ccccc1-c1nc(C2CCOC2)no1 (centres undefined)	?	3%	i	-2%	-16%	.	.	.
O=C(NCc1ccc(Cl)cc1)c1ccc2nnc(-c3ccoc3)n2c1	?	.	.	?	-3%	.	.	.
Cc1ccc(CNC(=O)Cn2c(N(C)Cc3ccccc3)nc(C)cc2=O)cc1	?	-15%	i	?	i	.	.	.
Cc1ccc(CN2CCCCCCNC(=O)CC2c2ccccc2)o1 (centres undefined)	?	-1%	i	?	3%	.	.	.
Cc1cn2nc(C(=O)NCCc3ccccc3)cc2c(=O)[nH]1	4%	-21%	10µM*	-2%	-2%	?	?	?
COc1ccc(NC(=O)c2nc3sccn3c2-c2ccc(C(F)(F)F)cc2)cc1	?	.	.	?	-11%	.	.	.
CCn1c(C2CCCN(C(=O)Nc3ccc4c(c3)OCCO4)C2)nn(C)c1=O (centres undefined)	1%	-26%	6.3µM*	8%	i	25%	18%	?
Cc1ccc(C2Cn3nnc(C(=O)N4CCC(C(=O)NCc5ccc(F)cc5F)CC4)c3CO2)cc1 (centres undefined)	i	-2%	?	-1%	i	.	.	.
O=[S+]1([O-])NC2(CCN(Cc3c[nH]c4ccccc34)CC2)COc2ccccc21	-19%	.	.	-28%	i	.	.	.
SMILES	NIH3T3 tox	hNpr1 antagonist	FLuc inh-1	HEK cytotox	GPT2 inhibitor	FLuc SDR no ATP	FLuc SDR ATP	FLuc inh-2
CN(C)C(=O)c1cn2cc(-c3ccccc3)sc2n1	?	.	.	?	i	.	.	.
CC(=O)c1ccc(NS(=O)(=O)c2cccc(S(=O)(=O)c3ccc(Cl)cc3)c2)cc1	.	.	.	.	.	14%	9%	-10%
CCCCn1c(=O)c(C(=O)N2CCCCC2)nc2cccnc21	-24%[138 µM]	.	.	0%[172 µM]	i	.	.	.
CN(C)C(=O)c1ccc2oc(-c3ccncc3Cl)nc2c1	-4%	.	.	4%	i	.	.	.
COc1ccc(-c2cc(N3CCCC(NC(=O)c4ccc5c(c4)OCO5)C3)n[nH]2)cc1 (centres undefined)	?	-20%	11µM*	?	?	24%	15%	?
CC(=O)N1CCN(c2ncccc2CNCc2ccc(CC(C)C)cc2)CC1	?	-1%	i	?	?	.	.	.
Cc1ccc(-n2ncc3c(N(C)C)ncnc32)cc1Cl	.	.	.	.	.	?	?	2.2µM*

Bioassay records as filed in PubChem BioAssay.
